System: PPARg:RXRa DBDmut IVT, anti-RXR (DBD mutation: RXRa K156A/R161A, NR concentration 270 nM, RXRa partner concentration 90 nM)
Assay: PBM binding z-score (relative to random genomic background probes); higher = stronger binding; sequences stand for … in GC…GCGATTGACAGCGTAGAATGAAGG
Summary of the method: (§1)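 Custom Agilent 4×180K protein-binding microarrays carried double-stranded probes, each with a 34-nt variable region. These regions held direct-repeat seeds, single-nucleotide variants, half-site ablations and random human genomic background sequences. Ligand-free nuclear receptor dimers were incubated on the arrays for 1 h, antibodies against each partner (one per run) detected binding, and scanned fluorescence was regression-normalized. Binding z-scores take the random background probes as reference.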

Sequence	PBM binding z-score
CGTCCAAGGTGAGAGAGGTCAGTGAATGCCGAGT	2.16
ACACGGAGGACAAAGGTCAGAGCTACGCCAGTGA	0.363
AGTCAAAGTTCGTCTAGGTAACGTAAGATATGCT	-0.0534
AAAACAGGGTCACTAGGCCAGAGTAGGTACGAAT	5.29
ACAGACAGGTGAGTGAAGGTAATTCAGCTGGACG	0.0687
ATCTCTAGGTAACCAAGTTCAATGAATGCCGAAC	3.3
GGAACGAGGGCAAGTTGATAGCGGAGTTTGATGG	3.78
ACCATTAGTTGAGACGAGGGCAACCGATAGGTTG	0.237
ATATGTAGGTTATCGGTTCATTCAGTTTGCGCAT	7.25
AGAATGAGGTTAAGAACAGGGAAACAGAATACAT	2.35
TCTCGGAGGCCACGAAAGGTCAGAGCTCGACATC	1.78
TCTAGTTGGTCAAAGGTCATACACTCGAAATGCG	3.45
CTAACTAGGTCAAGGACAGTGAATCTCCGCACGC	8.7
TTGCCTAGGTCAGATCGGGCCAGTATACGCTATA	0.589
ACTACTTGGTCAGCTGAGGTCACACACAATTCGG	2.16
CGTCCAAGGTCAGCAAGTCAGTGAAAGCGACGTG	2.61
CCTTTCGGGTCACGAGGTTATAGCACGACGAGCG	3.85
CGTCAAAATTCAACTAAGGTAACGTAAAGCACGC	-0.174

System: PPARg:RXRa IVT, anti-PPARg (NR concentration 270 nM, RXRa partner concentration 90 nM)
Assay: as above
Summary of the method: as §1

Sequence	PBM binding z-score
AGAATCAGGTTATTAAGATCAGGGAATTGCGGTC	2.28
TCGAGTAGGTTAGGGGTATTCAGAATGGCGTCGA	2.26
CCTACTGGGCCCTTCAGAGGTCATTGATCATATG	1.66
GAGACTGGGGCAAAGCAGGTTACCATAAGGTTGG	5.09
CCCACTGGGCCACGAAAGGTCATTGATTCAGTGA	6.02
CCAGACAGGTGAGAAGGTCACTCAGCCTCGATTA	2.14
ATCGAAAGCTCGTGAGGTGAGTATACAGAAAGGC	0.0817
TCTAGTTGGTCAAAGGTCACACATTCGAAATGCG	6.33
TAGCGTAGGTCAGATCGGGCCAGTATACGCTATA	0.617
TCTGGTAGATCAAAGGTTAAGAAAGCCGAAGCCT	2.16
CGTCCAAGGTCAAGGTCAGTCAAAGAGACTCGAA	4.78
TCATATAGGTAAAGGTGAAAGTCGAACGATATGA	4.23
ACAGACAGGTGAGTGAAGGCAACTCAGCTGGACG	0.283
AGAATGAGGTTATTAAGCTCAGGGAATTGCGGTC	1.95
CGTCCAAGGTAAGCAGGTCAGTGAAAGCGACGTG	1.91
ACTAGTTTGTCAGCTGAGGTCACACACAATTCGG	2.31
TCTTGTAGATCAGCAGGTTCAGAAAGCTGGCCAA	0.189
ACAGACAGGTGAGTGAAGGAAACTCAGCTGGACG	0.274
TCTTGTAGATCAAAAGAGGTTAAGAAAGTGCGCT	0.83
TTACCGAGGTGAAGGTCGTTGATCCCTCTGTAGA	3.4

Sequence	PBM binding z-score
CCGAGTAGGTTATGAGGCATTCAGGCAACGGTGA	2.1
CGAACTAGGTCATGCAGGACAGTGAATACATTGA	8.18
CGTCCAAGGTGAGAGAGGTCAGTGAATGCCGAGT	2.49
ACACGGAGGACAAAGGTCAGAGCTACGCCAGTGA	3.8
AGTCAAAGTTCGTCTAGGTAACGTAAGATATGCT	1.36
AAAACAGGGTCACTAGGCCAGAGTAGGTACGAAT	6.57
ACAGACAGGTGAGTGAAGGTAATTCAGCTGGACG	0.119
ATCTCTAGGTAACCAAGTTCAATGAATGCCGAAC	3.19
GGAACGAGGGCAAGTTGATAGCGGAGTTTGATGG	2.64
ACCATTAGTTGAGACGAGGGCAACCGATAGGTTG	0.503
ATATGTAGGTTATCGGTTCATTCAGTTTGCGCAT	7.09
AGAATGAGGTTAAGAACAGGGAAACAGAATACAT	2.23
TCTCGGAGGCCACGAAAGGTCAGAGCTCGACATC	1.96
TCTAGTTGGTCAAAGGTCATACACTCGAAATGCG	5.82
CTAACTAGGTCAAGGACAGTGAATCTCCGCACGC	8.66
TTGCCTAGGTCAGATCGGGCCAGTATACGCTATA	1.07
ACTACTTGGTCAGCTGAGGTCACACACAATTCGG	2.81
CGTCCAAGGTCAGCAAGTCAGTGAAAGCGACGTG	2.52
CCTTTCGGGTCACGAGGTTATAGCACGACGAGCG	5.47
CGTCAAAATTCAACTAAGGTAACGTAAAGCACGC	0.543

System: PPARg DBDmut:RXRa IVT, anti-PPARg (DBD mutation: PPARg1 K132A/R137A, NR concentration 270 nM, RXRa partner concentration 90 nM)
Assay: as above
Summary of the method: as §1

Sequence	PBM binding z-score
AGAATCAGGTTATTAAGATCAGGGAATTGCGGTC	0.999
TCGAGTAGGTTAGGGGTATTCAGAATGGCGTCGA	0.429
CCTACTGGGCCCTTCAGAGGTCATTGATCATATG	-0.729
GAGACTGGGGCAAAGCAGGTTACCATAAGGTTGG	0.833
CCCACTGGGCCACGAAAGGTCATTGATTCAGTGA	1.73
CCAGACAGGTGAGAAGGTCACTCAGCCTCGATTA	-0.281
ATCGAAAGCTCGTGAGGTGAGTATACAGAAAGGC	0.275
TCTAGTTGGTCAAAGGTCACACATTCGAAATGCG	1.17
TAGCGTAGGTCAGATCGGGCCAGTATACGCTATA	-0.164
TCTGGTAGATCAAAGGTTAAGAAAGCCGAAGCCT	-0.482
CGTCCAAGGTCAAGGTCAGTCAAAGAGACTCGAA	1.48
TCATATAGGTAAAGGTGAAAGTCGAACGATATGA	1.81
ACAGACAGGTGAGTGAAGGCAACTCAGCTGGACG	0.108
AGAATGAGGTTATTAAGCTCAGGGAATTGCGGTC	0.589
CGTCCAAGGTAAGCAGGTCAGTGAAAGCGACGTG	-0.624
ACTAGTTTGTCAGCTGAGGTCACACACAATTCGG	0.92
TCTTGTAGATCAGCAGGTTCAGAAAGCTGGCCAA	-0.291
ACAGACAGGTGAGTGAAGGAAACTCAGCTGGACG	-0.163
TCTTGTAGATCAAAAGAGGTTAAGAAAGTGCGCT	0.0222
TTACCGAGGTGAAGGTCGTTGATCCCTCTGTAGA	0.416

Sequence	PBM binding z-score
CCGAGTAGGTTATGAGGCATTCAGGCAACGGTGA	-0.794
CGAACTAGGTCATGCAGGACAGTGAATACATTGA	3.1
CGTCCAAGGTGAGAGAGGTCAGTGAATGCCGAGT	-1.39
ACACGGAGGACAAAGGTCAGAGCTACGCCAGTGA	0.472
AGTCAAAGTTCGTCTAGGTAACGTAAGATATGCT	0.664
AAAACAGGGTCACTAGGCCAGAGTAGGTACGAAT	2.03
ACAGACAGGTGAGTGAAGGTAATTCAGCTGGACG	0.248
ATCTCTAGGTAACCAAGTTCAATGAATGCCGAAC	0.675
GGAACGAGGGCAAGTTGATAGCGGAGTTTGATGG	-0.0734
ACCATTAGTTGAGACGAGGGCAACCGATAGGTTG	0.491
ATATGTAGGTTATCGGTTCATTCAGTTTGCGCAT	4.06
AGAATGAGGTTAAGAACAGGGAAACAGAATACAT	1.48
TCTCGGAGGCCACGAAAGGTCAGAGCTCGACATC	0.112
TCTAGTTGGTCAAAGGTCATACACTCGAAATGCG	1.78
CTAACTAGGTCAAGGACAGTGAATCTCCGCACGC	2.25
TTGCCTAGGTCAGATCGGGCCAGTATACGCTATA	-1.83
ACTACTTGGTCAGCTGAGGTCACACACAATTCGG	0.583
CGTCCAAGGTCAGCAAGTCAGTGAAAGCGACGTG	-0.905
CCTTTCGGGTCACGAGGTTATAGCACGACGAGCG	3.53
CGTCAAAATTCAACTAAGGTAACGTAAAGCACGC	0.555
